# An excerpt weighted towards active compounds, which were near 2.9% of everything screened.
# B2AR arrestin – qHTS assay of beta-arrestin-biased ligands of beta2-adrenergic receptor; Beta-2 adrenergic receptor (Homo sapiens), P07550; beta-arrestin recruitment to beta2AR, cell-based reporter; Potency, µM (highest dose often 46.1 µM), without a hit: top-dose activation, actives largely listed as activators; 0.02% of 330,000 active; AID 492947, 2010;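 note: potency is the fitted concentration of half-maximal effect; 0% = DMSO controls and full agonism = EC100 isoproterenol or metaproterenol; nearly all actives have a fitted effect of over 65% in size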
# Integrin act MD – qHTS for Activators of Integrin-Mediated Alleviation for Muscular Dystrophy; alpha7betagal myoblasts, beta-gal FDG fluorescence, 48 h; Potency, µM (highest dose often 38.3 µM), for the others: top-dose activation, usual class: activators; 0.064% of 350,000 active; AID 624291, 2012;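 note: potency is the fitted concentration of half-maximal effect; 100% = response of the positive control SU9516; nearly all actives have a fitted effect of over 60% in size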
#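 Alpha7betagal+/- myoblasts (passage 13) were plated 16-24 hr, then exposed to compounds (1:260 dilution of DMSO stock) for 48 hours at 37C. After MPER lysis, β-galactosidase reporter activity was read as FDG fluorescence (ex 480/em 540) after 30 minutes.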
# D3 antag – qHTS of D3 Dopamine Receptor Antagonist: qHTS | D3R cells, DiscoveRx beta-arrestin luminescence, antagonist mode; stronger effect = lower value | max response, negative = inhibition, % | 2.5% of 360,000 active; in the data active = max response below about -50%; inconclusive = no clear call, values can overlap the other calls; note: % is set by controls: 0 for no effect and ±100 for the full control effect
#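 Cells plated overnight at 1500 cells/well, then exposed to library compounds with dopamine controls for 90 minutes at 37 degrees C. DiscoveRx reagent added for 30–60 minutes at room temperature; luminescence read, quantitative HTS format.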
# DRD3 agonist – qHTS of D3 Dopamine Receptor Agonist: qHTS. D(3) dopamine receptor (Homo sapiens), P35462. D3R DiscoveRx beta-arrestin cells, luminescence, 90 min. max activation, %. 0.58% of 410,000 active. AID 652048, 2013; in the data active = max activation above about 30%; note: 0% is about no effect
#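 Agonist-mode cell screen: cells plated at 1500/well and incubated overnight at 37 °C, then exposed to library compounds for 90 min at 37 °C. Detection reagent was added for 30–60 min at room temperature, and luminescence was read.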
# IDH1 R132H inh – qHTS for Inhibitors of mutant isocitrate dehydrogenase 1 (IDH1): qHTS. Isocitrate dehydrogenase [NADP] cytoplasmic (Homo sapiens), O75874. IDH1-R132H enzyme, NADPH consumption, diaphorase/resazurin fluorescence. Potency, µM (doses to about 76.6 µM), without a hit: at the highest dose activity change, negative = inhibition, most hits filed as inhibitors. 0.093% of 390,000 active. AID 602179, 2012; note: potency is the fitted concentration of half-maximal effect; % is set by controls: 0 for no effect and ±100 for the full control effect; nearly all actives have a fitted effect of over 65% in size
# Target sequence (O75874 whole entry R132H, stated change not applied): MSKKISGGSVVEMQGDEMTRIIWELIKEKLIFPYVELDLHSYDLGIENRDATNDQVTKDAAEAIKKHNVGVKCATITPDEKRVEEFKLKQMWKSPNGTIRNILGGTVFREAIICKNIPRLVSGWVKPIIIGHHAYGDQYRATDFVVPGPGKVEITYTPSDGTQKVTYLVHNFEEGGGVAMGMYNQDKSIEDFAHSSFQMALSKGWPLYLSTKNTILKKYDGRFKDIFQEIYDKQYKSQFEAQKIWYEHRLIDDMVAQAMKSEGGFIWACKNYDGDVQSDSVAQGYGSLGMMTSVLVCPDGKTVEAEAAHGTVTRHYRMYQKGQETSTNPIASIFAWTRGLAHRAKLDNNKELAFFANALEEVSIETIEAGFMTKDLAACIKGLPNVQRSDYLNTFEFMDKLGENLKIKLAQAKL
#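 IDH1-R132H (0.5 ug/mL) preincubated 30 min with compound, then NADPH (0.016 mM) and alpha-KG (2 mM) added; 80 min at RT, pH 7.5. Remaining NADPH coupled via diaphorase/resazurin to fluorescence (540/590 nm); concentration-response curves normalized to no-enzyme control.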
# * hit, by the source's call; ? = inconclusive; . = no result shown. Unless noted, calls come from the whole dose curve; as a rule, active = well fitted curve in the direction sought with a large enough effect; inconclusive = small, poorly fitted or top-dose-only effect, or another doubt; inactive = no such curve, though single readings can be large; an effect the other way counts as inactive or inconclusive.
SMILES,B2AR arrestin,Integrin act MD,D3 antag,DRD3 agonist,IDH1 R132H inh
O=C(NC(=S)Nc1ccccc1)c1cc(-c2ccccc2)nc2ccccc12,4%,14%,-125*,-9,-7%
Clc1ccc(CN2CCCCCCC2)cc1Cl,0%,-10%,-90*,-1,12%
CCC(=O)Nc1cccc(-c2nnc(SCC(=O)c3ccccc3)n2C)c1,?,-20%,-52*,-8,4%
CCOc1ccc(NS(=O)(=O)c2c(C)nc3sc(CC)nn3c2=O)cc1,0%,-2%,-53*,0,-2%
CC(=O)c1ccc(N2CCN(C(=O)c3cc(-c4ccncc4)nc4ccc(Cl)cc34)CC2)cc1,-1%,-6%,1,34*,-2%
C[C@H]1CCC[C@]2(O[C@H](CCO)C[C@H](O)[C@H]2O)O1,.,0%,11,37*,-1%
CCCCCCCCCc1ccc(OCCOCCO)cc1,.,.,.,11,.
COc1cc2[nH]c(=O)n(Cc3ccc(C(=O)N4CCN(c5cccc(C)c5C)CC4)cc3)c(=O)c2cc1OC,.,.,.,-1,11%
COc1ccc2c(c1)c1c(c(=O)n(-c3ccc(F)c(Cl)c3)c(=O)n1Cc1cccc(C)c1)n2C,.,.,.,-3,2%
CC(C(=O)N1CCCc2c1c(=O)oc1ccc(O)cc21)N1CCc2ccccc2C1 (configuration not stated),-1%,14%,-9,-19,9%
CCCCN1CC(c2nc3ccccc3n2CCCCOc2cc(C)ccc2C)CC1=O (configuration not stated),.,.,.,-10,5%
O=c1cc(-c2ccc([N+](=O)[O-])cc2)c2cc3c(cc2[nH]1)OCCO3,0%,8%,21,36*,0%
O=C(NC1CCCCCCC1)c1cccc(Cl)c1,0%,30%,2,-6,-6%
CCOC(=O)CCC(=O)Nc1nnc2n1CCS2,.,.,.,-4,0%
COc1ccc(C(CNC(=O)Cc2ccccc2Cl)N2CCCCC2)cc1 (configuration not stated),0%,-49%,-86*,-28,6%
COC(=O)Cc1ccc(OC2(C)CCN(Cc3csc4ccccc34)C2)cc1 (configuration not stated),.,.,-86*,-25,.
CC(=O)N1CCc2cc(Br)cc(S(=O)(=O)NCCCN3CCCC(C)C3)c21 (configuration not stated),0%,-11%,-60*,-5,9%
Cc1cccc(OCCCN2CCCCCC2)c1,0%,-26%,-51*,-30,2%
Cc1cc(Br)ccc1NC(=O)CCS(=O)(=O)c1cccc2nsnc12,.,.,.,-1,23%
Cc1ccc(C(=O)N2CCN(CCNC(=O)C(=O)NCc3ccc(Cl)cc3)CC2)cc1,0%,27%,-78*,-20,5%
Nc1nc(N2CCN(C(=O)c3ccco3)CC2)nc2ccccc12,-1%,8%,11,-6,3%
O=C(O)c1cccc(N/N=C/c2cc(Br)cc(Br)c2O)c1,-1%,-7%,-64*,-7,-1%
CC(=O)N1CCCc2cc(S(=O)(=O)N(C)CC(=O)Nc3ccc(Cl)cc3C)ccc21,.,.,.,6,2%
CC(C)c1cccc(-c2csc(C(C)(O)c3ccccc3)n2)c1 (configuration not stated),.,.,-57*,-15,.
COc1cccc(-c2sc3ccc(OC)cc3c2C#CC(C)(C)O)c1,0%,2%,-11,71*,-1%
CC(C)(C)c1cc(CN2CCN(CCO)CC2)cc(C(C)(C)C)c1O,-1%,-45%,-82*,-33,0%
CCCN(C)C[C@@H]1OCc2cnnn2CCCC(=O)N([C@H](C)CO)C[C@H]1C,.,-31%,-14,1,-7%
CCc1ccc(C2c3c(oc4ccc(F)cc4c3=O)C(=O)N2c2nc(C)c(C(=O)OC)s2)cc1 (configuration not stated),.,.,.,1,5%
COC(=O)c1[nH]c2cccc(OC)c2c1NC(=O)CCN1CCC(C)CC1,0%,19%,-77*,-28,1%

# Screening data deposited in PubChem by National Center for Advancing Translational Sciences (NCATS).
